Each structure is given as a SMILES string. This is part of a sample that, as a whole, favours compounds with a hit. Of some 79,000 tested, about 15% had one in any assay. Activity calls are given as the source filed them. Rule as the data show it: active = growth inhibition above about 70%; inactive = the rest.

The nature of one experiment: NCI Yeast Anticancer Drug Screen. Data for the bub3 strain (AID 167). The conditions noted are these: S. cerevisiae bub3 mutant strain, at 50.0 µM, stronger effect = higher value. In outline: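 Readout: yeast growth inhibition, expressed relative to vehicle-only wells. The test organism is a mutant strain from a panel with lesions in DNA repair or checkpoint genes.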
In the case of `CN(C)CCSc1nc2ccccc2o1`, the growth inhibition was 16.9% (inactive).

For `COC(=O)[C@H](Cc1c[nH]c2ccccc12)NP(=O)(OCCC#N)OCC1OC(n2cc(C)c(=O)[nH]c2=O)CC1N=[N+]=[N-]` (stereo not given in full), the growth inhibition was -30.8% (inactive).

`CCOC1C=CCCO1` (stereo not given): the growth inhibition was -7.2% (inactive).

With `CC(C)(C)[Si](C)(C)OCC1OC(n2cc(I)c(=O)[nH]c2=O)C(O[Si](C)(C)C(C)(C)C)C1O[Si](C)(C)C(C)(C)C` (stereo not given), the growth inhibition was 11.9% (inactive).

For `CCCCCCCCCCCC(=O)N(CCOC(=O)c1ccccc1)CCc1ccccc1`, the growth inhibition was -3.2% (inactive).

As to `Cc1cc(C)nc(NS(=O)(=O)c2ccc(NC(=O)c3ccncc3)cc2)n1`, the growth inhibition was -8.25% (inactive).

`O=C(OCc1ccccc1)N(CCCCN(CCCNC(=O)C(F)(F)F)C(=O)OCc1ccccc1)CCCNC(=O)C(F)(F)F`: the growth inhibition is 21.8% (inactive).

Regarding `COc1ccc(CC[n+]2cccc(/C(=N/O)c3ccccc3)c2)cc1OC`, the growth inhibition is 8.25% (inactive).

As to `CC(=O)Oc1cccc2cc3cc(C)cc(OC(C)=O)c3c(OC(C)=O)c12`, the growth inhibition was 6.5% (inactive).

For the molecule `O=C(/C=C/c1ccccc1)c1cccc([N+](=O)[O-])c1`, the growth inhibition is 41.9% (inactive).

Consider `CC(=O)Oc1cc2c(cc1Cc1ccc3c(c1)OCO3)OCO2`, for which the growth inhibition was 15.9% (inactive).

For `CC(C)(C)OC(=O)C(N)Cc1ccccc1` (stereo not given), the growth inhibition is 3.35% (inactive).

As for `CCCCOC(=O)NC(=O)c1cc2cc(I)cc(I)c2oc1=O`, the growth inhibition was -10.6% (inactive).

For the molecule `COC(=O)C[C@H](C)[C@H](C)CC(=O)O`, the growth inhibition was -0.45% (inactive).

As for `CCOc1ccc(C2Oc3c(cccc3OC)C=C2[N+](=O)[O-])cc1OCC` (stereo not given), the growth inhibition was 42.2% (inactive).

Take `C/C=C(/C)c1cccc(OCc2ccccc2)c1OCc1ccccc1`: the growth inhibition was -17.3% (inactive).

`COc1ccc2nc(Cl)sc2c1`: the growth inhibition is 42.1% (inactive).

On to `O=C(N(Cc1ccccc1)c1ccccc1)C(Cl)(Cl)Cl`, for which the growth inhibition is 67% (inactive).

For the molecule `COc1ccc(-c2cc(-c3ccc(Cl)cc3)on2)cc1`, the growth inhibition was 10.6% (inactive).

For `c1ccc(CCN=C2c3ccccc3-n3cccc32)nc1`, the growth inhibition was 10.6% (inactive).

Regarding `CCCCC(C(O)c1ccc(C(C)C)cc1)N(CC)CC` (stereo not given), the growth inhibition is 62.2% (inactive).

On to `COc1cc(C)nc2ccc(C(=O)c3ccccc3)cc12`, for which the growth inhibition is 10.4% (inactive).

As to `O=C1SCC(O)=C1/C=N/Nc1nc2ccccc2o1`, the growth inhibition was 13.2% (inactive).

As for `COc1ccc(-c2nc(N)nc3c2CN(CCC(=O)O)C3=O)cc1`, the growth inhibition is 7.45% (inactive).

With `C/C(=N\NC(=S)Nc1ccc([N+](=O)[O-])cc1S(=O)(=O)O)c1ccccn1`, the growth inhibition was -0.4% (inactive).

Take `CCN(CC)C(=O)C1CCCCN1` (stereo not given): the growth inhibition was -11% (inactive).

On to `O=c1[nH]c2c([N+](=O)[O-])cc(Cl)cc2nc1/C=C(\O)c1cccnc1`, for which the growth inhibition was 4.25% (inactive).

On to `CC(=O)C(Cc1cccc([N+](=O)[O-])c1)Cc1cccc([N+](=O)[O-])c1`, for which the growth inhibition is 15.8% (inactive).

For `O=C1CSC(c2c(F)cccc2Cl)N1c1nncs1` (stereo not given), the growth inhibition was 29.6% (inactive).

Regarding `COCCOCOC(C)(C)[C@H](CCO)O[Si](c1ccccc1)(c1ccccc1)C(C)(C)C`, the growth inhibition is 91.4% (active).

As for `C1=Cc2ccccc2Nc2ccccc21`, the growth inhibition was -11.9% (inactive).

As for `COC(=O)c1ccc(SCCC2(COS(C)(=O)=O)OCCO2)cc1`, the growth inhibition was 1.4% (inactive).

As for `COc1ccc(C(=O)/C=C/c2ccc(OC)c(OC)c2OC)c(O)c1`, the growth inhibition is 16.6% (inactive).

Turning to `CCC(C)(C)c1ccc(O)c(CNCCO)c1`, the growth inhibition was 7.55% (inactive).

Turning to `OC1CNC(=S)NC1`, the growth inhibition was -5.2% (inactive).

As for `c1ccc2c3[n+](ccc2c1)CCC[n+]1ccc2ccccc2c1-3`, the growth inhibition was 18.3% (inactive).

Consider `C=C(C)COB(OCC(=C)C)OCC(=C)C`, for which the growth inhibition is -10.8% (inactive).

With `O=C(O)C(Cc1ccc(O)cc1)N=Cc1nc(-c2ccccc2)oc1O` (stereo not given), the growth inhibition is -6.5% (inactive).

For `COc1cc2c(NCCCCCCO[N+](=O)[O-])ncnc2c(OC)c1OC`, the growth inhibition is 39% (inactive).

As to `Nc1nc2ncc(CCCNc3ccc(C(=O)NC(CCC(=O)O)C(=O)O)cc3)nc2c(=O)[nH]1` (stereo not given), the growth inhibition is 3.7% (inactive).

Another experiment can be described thus: NCI Yeast Anticancer Drug Screen. Data for the mlh1 rad18 strain (AID 175). The conditions noted are these: S. cerevisiae mlh1 rad18 strain growth inhibition; at 50.0 µM; stronger effect = higher value. In outline:
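Test agents were incubated with a yeast strain of defined genotype (DNA damage repair defect). Inhibition of growth was derived by comparison with vehicle-exposed cultures.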
`CN(C)CCSc1nc2ccccc2o1`: the growth inhibition is 32.9% (inactive).

On to `COC(=O)[C@H](Cc1c[nH]c2ccccc12)NP(=O)(OCCC#N)OCC1OC(n2cc(C)c(=O)[nH]c2=O)CC1N=[N+]=[N-]` (stereo not given in full), for which the growth inhibition was -65% (inactive).

`CCOC1C=CCCO1` (stereo not given): the growth inhibition is 5.65% (inactive).

With `CC(C)(C)[Si](C)(C)OCC1OC(n2cc(I)c(=O)[nH]c2=O)C(O[Si](C)(C)C(C)(C)C)C1O[Si](C)(C)C(C)(C)C` (stereo not given), the growth inhibition was -33.5% (inactive).

As to `CCCCCCCCCCCC(=O)N(CCOC(=O)c1ccccc1)CCc1ccccc1`, the growth inhibition is 24.5% (inactive).

Consider `Cc1cc(C)nc(NS(=O)(=O)c2ccc(NC(=O)c3ccncc3)cc2)n1`, for which the growth inhibition is -17.1% (inactive).

As to `O=C(OCc1ccccc1)N(CCCCN(CCCNC(=O)C(F)(F)F)C(=O)OCc1ccccc1)CCCNC(=O)C(F)(F)F`, the growth inhibition was -33.8% (inactive).

For `COc1ccc(CC[n+]2cccc(/C(=N/O)c3ccccc3)c2)cc1OC`, the growth inhibition was 6.35% (inactive).

As to `CC(=O)Oc1cccc2cc3cc(C)cc(OC(C)=O)c3c(OC(C)=O)c12`, the growth inhibition is 14.7% (inactive).

For `O=C(/C=C/c1ccccc1)c1cccc([N+](=O)[O-])c1`, the growth inhibition is 4.4% (inactive).

Consider `CC(=O)Oc1cc2c(cc1Cc1ccc3c(c1)OCO3)OCO2`, for which the growth inhibition was -14.5% (inactive).

As for `CC(C)(C)OC(=O)C(N)Cc1ccccc1` (stereo not given), the growth inhibition was -22.6% (inactive).

`CCCCOC(=O)NC(=O)c1cc2cc(I)cc(I)c2oc1=O`: the growth inhibition is 17.6% (inactive).

In the case of `COC(=O)C[C@H](C)[C@H](C)CC(=O)O`, the growth inhibition was -12.9% (inactive).

As to `CCOc1ccc(C2Oc3c(cccc3OC)C=C2[N+](=O)[O-])cc1OCC` (stereo not given), the growth inhibition is 5.7% (inactive).

Take `C/C=C(/C)c1cccc(OCc2ccccc2)c1OCc1ccccc1`: the growth inhibition was -7.05% (inactive).

In the case of `COc1ccc2nc(Cl)sc2c1`, the growth inhibition was 13.6% (inactive).

Regarding `O=C(N(Cc1ccccc1)c1ccccc1)C(Cl)(Cl)Cl`, the growth inhibition was 78% (active).

Take `COc1ccc(-c2cc(-c3ccc(Cl)cc3)on2)cc1`: the growth inhibition is -11.4% (inactive).

`c1ccc(CCN=C2c3ccccc3-n3cccc32)nc1`: the growth inhibition is 16.4% (inactive).

Take `CCCCC(C(O)c1ccc(C(C)C)cc1)N(CC)CC` (stereo not given): the growth inhibition is 38% (inactive).

For the molecule `COc1cc(C)nc2ccc(C(=O)c3ccccc3)cc12`, the growth inhibition is 48% (inactive).

For `O=C1SCC(O)=C1/C=N/Nc1nc2ccccc2o1`, the growth inhibition is 12.3% (inactive).

With `COc1ccc(-c2nc(N)nc3c2CN(CCC(=O)O)C3=O)cc1`, the growth inhibition is 3.9% (inactive).

As for `C/C(=N\NC(=S)Nc1ccc([N+](=O)[O-])cc1S(=O)(=O)O)c1ccccn1`, the growth inhibition was 22.9% (inactive).

Take `CCN(CC)C(=O)C1CCCCN1` (stereo not given): the growth inhibition is 6.65% (inactive).

On to `O=c1[nH]c2c([N+](=O)[O-])cc(Cl)cc2nc1/C=C(\O)c1cccnc1`, for which the growth inhibition is 45.1% (inactive).

As for `CC(=O)C(Cc1cccc([N+](=O)[O-])c1)Cc1cccc([N+](=O)[O-])c1`, the growth inhibition is -9.45% (inactive).

As to `O=C1CSC(c2c(F)cccc2Cl)N1c1nncs1` (stereo not given), the growth inhibition was 10% (inactive).

Consider `COCCOCOC(C)(C)[C@H](CCO)O[Si](c1ccccc1)(c1ccccc1)C(C)(C)C`, for which the growth inhibition was 95.8% (active).

For the molecule `C1=Cc2ccccc2Nc2ccccc21`, the growth inhibition is -23.5% (inactive).

As to `COC(=O)c1ccc(SCCC2(COS(C)(=O)=O)OCCO2)cc1`, the growth inhibition was -4.1% (inactive).

Consider `COc1ccc(C(=O)/C=C/c2ccc(OC)c(OC)c2OC)c(O)c1`, for which the growth inhibition is 14.7% (inactive).

Take `CCC(C)(C)c1ccc(O)c(CNCCO)c1`: the growth inhibition is 8.85% (inactive).

As for `OC1CNC(=S)NC1`, the growth inhibition is 12.9% (inactive).

`c1ccc2c3[n+](ccc2c1)CCC[n+]1ccc2ccccc2c1-3`: the growth inhibition is 79% (active).

Turning to `C=C(C)COB(OCC(=C)C)OCC(=C)C`, the growth inhibition is -16.2% (inactive).

For the molecule `O=C(O)C(Cc1ccc(O)cc1)N=Cc1nc(-c2ccccc2)oc1O` (stereo not given), the growth inhibition is 0.7% (inactive).

For the molecule `COc1cc2c(NCCCCCCO[N+](=O)[O-])ncnc2c(OC)c1OC`, the growth inhibition is 30.6% (inactive).

`Nc1nc2ncc(CCCNc3ccc(C(=O)NC(CCC(=O)O)C(=O)O)cc3)nc2c(=O)[nH]1` (stereo not given): the growth inhibition was 22.1% (inactive).

Values taken from PubChem BioAssay (NCI).
